This is an account of results in PubChem BioAssay (Tox21).

“And” between values parts separate entries of the source, which are not always exact repeats. Identical values can stand only once. Results filed as inconclusive are left out. More than one record can exist for a structure, and the calls need not agree. The source made the active and inactive calls. Unless noted, calls follow the shape of the full dose curve.

A short description of test [1]: Nuclear factor erythroid 2-related factor 2/antioxidant responsive element (Nrf2/ARE) small molecule agonists: qHTS cell viability counter screen in human keratinocytes (AID 1919968; active = well fitted curve in the direction sought with a large enough effect in the repeat runs; an effect the other way counts as inactive or inconclusive; also: nearly all actives have a fitted effect of over 55% in size). Put shortly:
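Seed 1,500 KeratinoSens cells per well, then incubate 5 h at 37 C/5% CO2. Add compounds in DMSO and incubate 23 h. Add CellTiter-Fluor, wait 1 h and read fluorescence.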
For orientation: In qHTS, concentration-response curves come from the screen itself.

Test [2] can be described thus: Nuclear factor erythroid 2-related factor 2/antioxidant responsive element (Nrf2/ARE) small molecule agonists: luciferase reporter gene qHTS assay in human keratinocytes (AID 1919969). Also: nearly all actives have a fitted effect of over 35% in size. A general note: In a reporter assay the amount or activity of a reporter protein is the signal.
Test [3] has as its target KiSS-1 receptor (Homo sapiens) (UniProt Q969F8). Put plainly: Human kisspeptin (KISS1R) small molecule agonists, calcium flux assay in KISS1R-HEK293 cells (AID 1920064; active = well fitted curve in the direction sought with a large enough effect in the repeat runs; an effect the other way counts as inactive or inconclusive). Put shortly: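 Cells plated and incubated 18 h; dye added, 1 h at 37 C; compounds in DMSO pinned in; signal read at 480/540 nm every second for 3 min. Each compound tested at 15 concentrations in triplicate.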
For orientation: Calcium assays in cells follow changes in intracellular calcium, usually with a dye or a luminescent sensor.

Test [4] can be described thus: G protein-coupled receptor (GPCR) small molecule agonists, calcium flux assay: HEK293 wild type cell line counter screen (AID 1920065). A digest of the protocol:
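Counter-screen of the Tox21 10K library for non-specific calcium release: dye-loaded cells received compounds in DMSO and were monitored by kinetic fluorescence (480/540 nm, 3 min). Fifteen concentrations, run in triplicate.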

The nature of test [5]: p53 small molecule agonists, cell-based qHTS assay with human liver microsomes (AID 1963577). A digest of the protocol: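 Fluorescence of the beta-lactamase reporter in p53RE-bla cells, detected with LiveBLAzer substrate (2 h, room temperature, dark), served as the read-out after 16 h compound exposure at 37 C with human liver microsomes and NADPH, each 0.5 mg/mL final.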

The nature of test [6]: p53 small molecule agonists, cell-based qHTS assay with rat liver microsomes (AID 1963578). A digest of the protocol:
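Cells carrying a p53 response element–beta-lactamase reporter were plated and rested 5 h, then dosed with compound in DMSO plus rat liver microsomes and NADPH, each at 0.5 mg/mL final. After 16 h at 37 C, LiveBLAzer substrate was added for 2 h.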

A short description of test [7]: p53 small molecule agonists, cell-based qHTS assay with human liver microsomes: qHTS cell viability counter screen (AID 1963579). Also: nearly all actives have a fitted effect of over 45% in size. Also: potency is read from the fitted curve at half-maximal effect. A digest of the protocol:
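Cytotoxicity counter screen: p53RE-bla, 4,000 cells/well; 5 h settle, 37 C/5% CO2; cpd + HLM 0.5 mg/mL + NADPH 0.5 mg/mL (final); 16 h, 37 C; CellTiter-Glo, 30 min RT, luminescence.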

Test [8] in a line: p53 small molecule agonists, cell-based qHTS assay with rat liver microsomes: qHTS cell viability counter screen (AID 1963580). Also: nearly all actives have a fitted effect of over 45% in size. Put shortly: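 HCT-116 p53RE-bla, 4,000 cells/well, 5 h pre-incubation; cpd + rat liver microsomes 0.5 mg/mL + NADPH 0.5 mg/mL (final); 16 h, 37 C; CellTiter-Glo, 30 min RT; luminescence.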
Test [9] in a line: p53 small molecule agonists, cell-based qHTS assay: qHTS cell viability counter screen (AID 1963581). Also: nearly all actives have a fitted effect of over 45% in size. A digest of the protocol: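 Cells: HCT-116 with p53 response element-driven beta-lactamase. Treatment: 16 h, 37 C, compounds in DMSO. Read: CellTiter-Glo luminescence after 30 min RT.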
For test [10], the target named is 5-hydroxytryptamine receptor 2A (Homo sapiens) (UniProt P28223). Kind of test: 5-hydroxytryptamine receptor 2A (HTR2A) small molecule antagonists, cell-based qHTS assay (AID 1963586). Also: nearly all actives have a fitted effect of over 45% in size. A digest of the protocol:
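Antagonist-mode intracellular calcium assay: DOI (4 nM) added after 5 min compound pre-incubation at room temperature to dye-loaded HTR2A-CHO cells. Fluorescence followed for 3 min, sampled every second.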

The target is the same in test [11]. Put plainly: 5-hydroxytryptamine receptor 2A (HTR2A) small molecule agonists, cell-based qHTS assay (AID 1963587). Also: nearly all actives have a fitted effect of over 30% in size. Put shortly: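 Kinetic calcium-flux fluorescence (2 min, 1 sec intervals) after compound addition in agonist mode. HTR2A-CHO cells were cultured 18 h, then dye-loaded 1 h at 37 C.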
Test [12] addresses Muscarinic acetylcholine receptor M1 (Homo sapiens) (UniProt P11229). Put plainly: Cholinergic receptor muscarinic 1 (CHRM1) small molecule antagonists, cell-based qHTS assay (AID 1963588). Also: nearly all actives have a fitted effect of over 40% in size. A digest of the protocol:
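CHRM1-CHO calcium-flux assay, antagonist mode. Cells were seeded 18 h, dye-loaded 1 h at 37 C and given compound for 5 min at RT, then acetylcholine was added at 50nM. FDSS fluorescence was read 3 min; 15 concentrations, three runs.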

For test [13] the target is unchanged. Kind of test: Cholinergic receptor muscarinic 1 (CHRM1) small molecule agonists, cell-based qHTS assay (AID 1963589). Also: nearly all actives have a fitted effect of over 35% in size. Put shortly: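 Agonist-mode qHTS in CHO cells stably carrying human muscarinic M1. Intracellular calcium is tracked by fluorescence every second after compound transfer; each compound runs at 15 concentrations in three independent runs.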
Test [14] can be described thus: cAMP Responsive Elements (CRE) small molecule agonists, cell-based qHTS assay (AID 1963590). Put shortly: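 Agonist mode qHTS in CRE-bla HEK 293T cells: compounds dosed from DMSO for 3 h at 37 C/5% CO2, followed by LiveBLAzer B/G FRET substrate for 2 h at room temperature.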
The nature of test [15]: cAMP Responsive Elements (CRE) small molecule antagonists, cell-based qHTS assay (AID 1963591; active = well fitted inhibition curve with a large enough effect in the signal ratio in the repeat runs, not every such curve was filed as active; the % refers to the signal ratio). A digest of the protocol:
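Antagonist mode: test compounds are co-incubated with the adenylyl cyclase activator NKH477 (0.25 uM final) on CRE-bla HEK293T cells for 3 h at 37 °C, followed by LiveBLAzer substrate loading.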

Test [16] deals with Beta-2 adrenergic receptor (Homo sapiens) (UniProt P07550). Put plainly: Adrenergic beta2 receptor (ADRB2) small molecule antagonists, cell-based qHTS assay (AID 1963592). Also: series mostly up to about 92 µM; nearly all actives have a fitted effect of over 50% in size. A digest of the protocol:
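Cells (CHO, stable ADRB2 overexpression) incubated 18-20hr at 37C; compounds added from DMSO; agonist mix (1nM isoproterenol, 100uM IBMX, 25uM Ro-20-1724) added; 0.5hr RT; d2-cAMP and anti-cAMP-cryptate added; 1hr RT; 665/615 nm read.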

Test [17] has the same target. Put plainly: Adrenergic beta2 receptor (ADRB2) small molecule agonists, cell-based qHTS assay (AID 1963593).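 Also: CHO cells stably overexpressing human ADRB2.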 A digest of the protocol:
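CHO cells stably over-expressing ADRB2 were plated overnight at 37C, then dosed with compounds plus a stimulation mix containing 100uM IBMX and 25uM Ro-20-1724 for 0.5hr at room temperature. cAMP was measured by HTRF competition, 1hr.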

Test [18] deals with D(2) dopamine receptor (Homo sapiens) (UniProt P14416). Kind of test: Dopamine D2 receptor (DRD2) small molecule agonists, cell-based qHTS assay (AID 1963594). Also: nearly all actives have a fitted effect of over 35% in size. Put shortly:
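cAMP accumulation in DRD2-HEK293 cells measured by HTRF after 1 h detection; compounds added 10 min before NKH477 (200nM […]) forskolin-analogue stimulation, 30 min at room temperature, with Ro20-1724 present at 0.1 mM final.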

For test [19] the target is unchanged. Put plainly: Dopamine D2 receptor (DRD2) small molecule antagonists, cell-based qHTS assay (AID 1963595; active = well fitted inhibition curve with a large enough effect in the signal ratio in the repeat runs, with a control signal flat; the % refers to the signal ratio). Put shortly:
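Stable D2 receptor HEK293 line, 24 h after seeding. Compound preincubated 10 min, then quinpirole (12 nM) with forskolin analogue NKH477 (200 nM), 30 min, room temperature. Detection by time-resolved FRET of cAMP.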

Test [20] in a line: p53 small molecule agonists, cell-based qHTS assay (AID 1963582; active = well fitted activation curve with a large enough effect in the signal ratio in the repeat runs, not every such curve was filed as active; the % refers to the signal ratio). A digest of the protocol:
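Quantitative HTS in p53RE-bla cells: after a 5 h settling period, compounds delivered in DMSO were left on cells for 16 h at 37 C, and reporter induction was measured as fluorescence following 2 h substrate loading.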

Sequence of Beta-2 adrenergic receptor (Homo sapiens) (P07550 whole entry, looked up): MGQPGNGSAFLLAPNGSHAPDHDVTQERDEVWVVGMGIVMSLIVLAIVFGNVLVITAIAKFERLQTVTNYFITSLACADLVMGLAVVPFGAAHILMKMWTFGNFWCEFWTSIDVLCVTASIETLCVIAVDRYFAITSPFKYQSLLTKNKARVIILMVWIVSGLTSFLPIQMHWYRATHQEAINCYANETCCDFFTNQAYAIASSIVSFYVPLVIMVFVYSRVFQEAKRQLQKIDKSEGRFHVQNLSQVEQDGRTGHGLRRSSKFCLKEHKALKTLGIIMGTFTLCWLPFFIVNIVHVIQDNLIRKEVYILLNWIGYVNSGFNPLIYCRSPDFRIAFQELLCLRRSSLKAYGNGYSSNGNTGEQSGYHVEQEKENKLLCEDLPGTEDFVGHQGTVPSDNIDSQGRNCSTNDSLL
Sequence of D(2) dopamine receptor (Homo sapiens) (P14416 whole entry, looked up): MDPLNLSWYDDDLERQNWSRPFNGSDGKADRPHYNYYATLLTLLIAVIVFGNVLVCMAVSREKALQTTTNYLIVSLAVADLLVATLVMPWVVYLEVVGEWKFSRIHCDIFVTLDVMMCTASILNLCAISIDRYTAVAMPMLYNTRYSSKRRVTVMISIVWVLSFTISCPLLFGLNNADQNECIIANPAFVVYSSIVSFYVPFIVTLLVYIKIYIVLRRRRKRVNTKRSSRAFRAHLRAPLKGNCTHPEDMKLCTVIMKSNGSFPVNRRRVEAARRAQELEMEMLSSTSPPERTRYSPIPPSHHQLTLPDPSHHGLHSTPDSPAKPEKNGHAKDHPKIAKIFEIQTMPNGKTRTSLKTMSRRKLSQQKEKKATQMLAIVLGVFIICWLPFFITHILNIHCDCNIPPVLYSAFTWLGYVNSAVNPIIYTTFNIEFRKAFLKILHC
Sequence of Muscarinic acetylcholine receptor M1 (Homo sapiens) (P11229 whole entry, looked up): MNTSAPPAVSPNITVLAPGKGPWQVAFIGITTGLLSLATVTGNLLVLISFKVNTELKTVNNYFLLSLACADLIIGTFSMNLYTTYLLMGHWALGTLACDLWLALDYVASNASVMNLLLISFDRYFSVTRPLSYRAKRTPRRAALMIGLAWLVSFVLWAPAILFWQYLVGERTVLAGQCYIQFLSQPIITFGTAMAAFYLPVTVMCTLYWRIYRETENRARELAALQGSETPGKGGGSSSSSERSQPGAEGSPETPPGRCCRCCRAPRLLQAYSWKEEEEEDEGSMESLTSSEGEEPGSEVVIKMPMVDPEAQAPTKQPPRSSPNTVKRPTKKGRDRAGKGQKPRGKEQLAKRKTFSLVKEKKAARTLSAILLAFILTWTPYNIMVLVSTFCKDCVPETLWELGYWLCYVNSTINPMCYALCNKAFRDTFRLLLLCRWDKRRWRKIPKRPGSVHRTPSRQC
Sequence of 5-hydroxytryptamine receptor 2A (Homo sapiens) (P28223 whole entry, looked up): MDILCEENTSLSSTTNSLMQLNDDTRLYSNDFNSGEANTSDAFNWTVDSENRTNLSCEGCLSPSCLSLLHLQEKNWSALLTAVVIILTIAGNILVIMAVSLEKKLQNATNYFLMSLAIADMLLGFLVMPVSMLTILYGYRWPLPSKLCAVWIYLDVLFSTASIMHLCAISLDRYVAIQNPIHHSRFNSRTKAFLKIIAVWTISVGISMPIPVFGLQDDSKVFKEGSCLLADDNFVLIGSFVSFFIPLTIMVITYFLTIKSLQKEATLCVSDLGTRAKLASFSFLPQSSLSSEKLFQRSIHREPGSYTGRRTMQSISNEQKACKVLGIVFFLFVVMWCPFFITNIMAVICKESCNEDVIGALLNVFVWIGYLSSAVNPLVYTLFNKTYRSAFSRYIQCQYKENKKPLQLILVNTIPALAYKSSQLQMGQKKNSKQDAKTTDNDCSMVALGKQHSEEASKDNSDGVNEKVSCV
Sequence of KiSS-1 receptor (Homo sapiens) (Q969F8 whole entry, looked up): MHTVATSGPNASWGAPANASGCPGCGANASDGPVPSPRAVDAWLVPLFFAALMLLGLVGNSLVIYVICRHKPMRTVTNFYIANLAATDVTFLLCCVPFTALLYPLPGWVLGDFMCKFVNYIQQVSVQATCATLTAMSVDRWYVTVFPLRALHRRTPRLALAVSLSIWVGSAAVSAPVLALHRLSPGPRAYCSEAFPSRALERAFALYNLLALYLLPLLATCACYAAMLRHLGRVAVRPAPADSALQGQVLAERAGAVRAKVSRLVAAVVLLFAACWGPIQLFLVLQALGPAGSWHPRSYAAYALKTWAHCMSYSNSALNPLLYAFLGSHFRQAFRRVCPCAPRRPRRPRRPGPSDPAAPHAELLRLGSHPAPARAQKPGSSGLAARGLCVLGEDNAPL

In the case of `CC(=NC#N)N(C)Cc1ccc(Cl)nc1`, the Potency result in test [1], in test [2], in [3], in test [4], in [5] and in [6] was “inactive” in each case. In addition, the Potency entry in test [7], in [8], in test [9], in [10], in test [11] and in test [12] was “inactive” throughout. Besides, the Potency entry in test [13], in test [14], in test [15], in [16], in test [17] and in test [18] was “inactive” throughout. The Potency entry in test [19] is “inactive”.

On to `Cc1cc(-c2ccc(N)c(C)c2)ccc1N`, for which the Potency entry in test [1], in test [2], in test [3], in test [4], in test [5] and in [6] was “inactive” each time. Also, the Potency result in test [8], in test [9], in [20], in [10], in [11] and in test [12] was “inactive” in each case. Further, the Potency entry in test [13], in [14], in test [15], in test [18] and in test [19] was “inactive” each time. In addition, the Potency result in test [7] was “inactive and 4.07 µM (active)”.

Regarding `Cc1cnc[nH]1`, the Potency result in [1], in test [2], in test [3], in [4], in test [5] and in [6] was “inactive” throughout. Further, the Potency entry in [7], in test [8], in [9], in test [20], in [10] and in test [11] was “inactive” each time. The Potency entry in [12], in test [13], in test [14], in [15], in [16] and in test [17] was “inactive” throughout. Further, the Potency result in test [18] and in test [19] was “inactive” in each case.

Consider `[O-][Cl+2]([O-])O`, for which the Potency entry in test [1], in test [2], in test [3], in test [4], in [5] and in test [6] was “inactive” each time. In addition, the Potency entry in test [7], in [8], in [9], in test [20], in [10] and in test [11] was “inactive” each time. The Potency entry in test [12], in test [13], in test [15], in test [16], in test [17] and in test [18] was “inactive” in each case. Further, in test [19], the Potency result was “inactive”.

Consider `CCC(C)Cl` (stereo not given), for which the Potency result in [1], in [2], in test [3], in test [4], in [5] and in test [6] was “inactive” each time. Moreover, the Potency result in [7], in test [8], in test [9], in test [20], in test [10] and in [11] was “inactive” throughout. In addition, the Potency result in test [14], in test [15] and in test [16] was “inactive” each time.

`C=CCc1cc(OC)c2c(c1)OCO2`: the Potency entry in test [1], in test [2], in test [3], in test [4], in test [5] and in test [6] was “inactive” in each case. Besides, the Potency result in [7], in test [8], in test [9], in test [20], in test [10] and in test [11] was “inactive” in each case. Further, the Potency entry in [12], in test [13], in [14], in test [15], in test [18] and in test [19] was “inactive” in each case.

`Cc1cccc(C#N)c1`: the Potency result in test [1], in test [2], in test [3], in test [4], in test [5] and in test [6] was “inactive” each time. In addition, the Potency entry in test [7], in test [8], in test [9], in test [20], in test [10] and in test [11] was “inactive” throughout. For the same compound, the Potency entry in test [12], in test [13], in test [14], in test [15], in test [18] and in test [19] was “inactive” throughout.

Regarding `CCCC1COC(Cn2cncn2)(c2ccc(Cl)cc2Cl)O1` (stereo not given), the Potency result in test [1], in test [2], in [3], in test [4], in test [5] and in [6] was “inactive” throughout. The Potency entry in test [7], in [8], in [9], in test [10], in [11] and in [12] was “inactive” throughout. Also, the Potency result in [13], in [15], in test [16], in [17], in test [18] and in [19] was “inactive” in each case.
